Test results published in PubChem BioAssay (NCATS).
Values without a mark were called inactive. Inconclusive results are not listed. A call without a number means that no potency is given here. The source made the active and inactive calls. The call rests on the fitted dose curve; in most records, active means well fitted curve in the direction sought with a large enough effect; inconclusive means small, poorly fitted or top-dose-only effect, or another doubt; inactive means no such curve, though single readings can be large or run the other way.

Columns and labels:
[1] = target: T1, Hexokinase-4 (Homo sapiens) + Glucokinase regulatory protein (Homo sapiens) (UniProt P35557+Q14397); experiment: qHTS assay for inhibitors of recombinant human GCK-GKRP interaction: Diaphorase-coupled assay (AID 743205); conditions: G6PDH/diaphorase resorufin fluorescence; series mostly up to 57.5 µM
In short: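 Signal derives from resorufin generated by diaphorase, linked to GCK turnover of glucose (5 mM) and ATP (0.4 mM). Enzyme complex was added after a 20-minute compound preincubation and monitored for 30 minutes.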

[2] = target: T1, Hexokinase-4 (Homo sapiens) + Glucokinase regulatory protein (Homo sapiens); experiment: qHTS assay for inhibitors of recombinant human GCK-GKRP interaction: ADP-Glo assay (AID 743206); conditions: ADP-Glo luminescence, 60 min; series mostly up to 76.9 µM
In short: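 GST-GCK and FLAG-GKRP (15 nM each in the dispensed mix, with 2 uM S6P) react with 0.4 mM ATP and 5 mM glucose (final) in Hepes pH 7.6 for 60 min at room temperature. ADP is measured by ADP-Glo luminescence.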

[3] = target: T1, Hexokinase-4 (Homo sapiens) + Glucokinase regulatory protein (Homo sapiens); experiment: qHTS assay for inhibitors of recombinant human GCK-GKRP interaction: HTRF assay (AID 743207); conditions: recombinant GCK-GKRP HTRF binding, 60 min, with sorbitol-6-phosphate; series mostly up to 57.5 µM
In short: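 Titration screening format: recombinant GST-GCK and FLAG-GKRP at 5 nM, S6P at 2 uM, labelled anti-tag antibodies, 60 min at RT, dual-wavelength HTRF readout.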

[4] = qHTS Assay for Identifying Gametocytocidal Compounds (AID 743244); further: potency means the concentration at half of the fitted maximal effect;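 on max response: actives lower the fluorescent signal which means gametocytes are killed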; conditions: P. falciparum 3D7 stage III-V gametocytes, alamarBlue, 72 h; max response: hits give low values
In short: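 In this qHTS viability screen, late-stage 3D7 gametocytes are incubated with compound for 72 h, then with alamarBlue for 24 h; reduced resorufin fluorescence marks killing.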

T1 sequence (P35557 whole entry, looked up): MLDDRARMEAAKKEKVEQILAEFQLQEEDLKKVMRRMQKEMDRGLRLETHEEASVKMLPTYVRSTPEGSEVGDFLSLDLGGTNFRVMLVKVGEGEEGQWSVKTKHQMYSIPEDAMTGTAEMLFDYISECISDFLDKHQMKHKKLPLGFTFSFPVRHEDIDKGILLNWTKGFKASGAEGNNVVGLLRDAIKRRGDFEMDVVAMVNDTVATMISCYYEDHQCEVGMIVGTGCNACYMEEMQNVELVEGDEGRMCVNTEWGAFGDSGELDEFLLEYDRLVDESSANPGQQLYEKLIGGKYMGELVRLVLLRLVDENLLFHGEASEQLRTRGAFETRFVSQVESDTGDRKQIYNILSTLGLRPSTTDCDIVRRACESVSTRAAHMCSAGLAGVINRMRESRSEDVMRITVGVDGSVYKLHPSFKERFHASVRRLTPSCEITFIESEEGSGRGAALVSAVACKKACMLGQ
T1 sequence (Q14397 whole entry, looked up): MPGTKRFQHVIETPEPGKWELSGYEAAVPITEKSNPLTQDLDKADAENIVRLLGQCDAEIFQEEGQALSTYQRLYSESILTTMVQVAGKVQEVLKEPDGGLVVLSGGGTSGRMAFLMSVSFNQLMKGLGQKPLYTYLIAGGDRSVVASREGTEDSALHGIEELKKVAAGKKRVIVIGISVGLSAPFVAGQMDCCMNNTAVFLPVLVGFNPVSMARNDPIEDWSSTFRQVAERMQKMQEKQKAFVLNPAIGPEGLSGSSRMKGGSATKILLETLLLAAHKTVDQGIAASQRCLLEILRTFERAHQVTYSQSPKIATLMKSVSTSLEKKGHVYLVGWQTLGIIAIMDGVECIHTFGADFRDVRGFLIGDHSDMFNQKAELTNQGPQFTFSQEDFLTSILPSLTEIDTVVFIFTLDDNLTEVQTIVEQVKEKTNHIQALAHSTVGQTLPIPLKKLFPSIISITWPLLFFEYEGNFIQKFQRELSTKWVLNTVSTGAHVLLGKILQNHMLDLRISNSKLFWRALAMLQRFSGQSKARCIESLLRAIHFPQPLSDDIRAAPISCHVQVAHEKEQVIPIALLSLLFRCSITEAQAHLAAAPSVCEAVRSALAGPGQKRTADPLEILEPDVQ

SMILES | Potency [1] | Potency [2] | Potency [3] | max response [4] | Potency [4]
NC(N)=NC(N)=Nc1cccc(Cl)c1 | inactive | inactive | inactive | 35.4% | 
Clc1nccc2c1ccc1ccccc12 | inactive | inactive | inactive | 7.1% | 
N#CC(=C(\N)Sc1ccccc1N)/C(C#N)=C(/N)Sc1ccccc1N | inactive | inactive | inactive | 14.1% | 
NOCC(=O)O | inactive | inactive | inactive | -2.42% | 
c1ccc2c(c1)CC(N1CCN(c3cccc4c3OCCO4)CC1)C2 | inactive | inactive | inactive | 9.97% | 
CNCCNS(=O)(=O)c1cccc2cnccc12 | inactive | inactive | inactive | 18.9% | 
CN1CC(O)C(O)C(O)C1CO (stereo unspecified) | inactive | inactive | inactive | 11.6% | 
Cc1ccc([N+](=O)[O-])cc1S(=O)(=O)N(C)C | inactive | inactive | inactive | 4.81% | 
COc1ccc(C(=O)NCc2cccnc2)cc1C(=O)NCc1cccnc1 | inactive | inactive | inactive | 22.9% | 
CO/N=C(\C(=O)N[C@@H]1C(=O)N2C(C(=O)O)=C(CSc3nc(=O)c(O)nn3C)CSC12)c1csc(N)n1 (stereo partly specified) | inactive | inactive | inactive | 32.5% | 
Nc1ncnc2c1ncn2C1CCCO1 (stereo unspecified) | inactive | inactive | inactive | -5.04% | 
CC(C)[C@@H]1CC[C@@H](C)C[C@@H]1P(=O)(c1ccccc1)c1ccccc1 | inactive | inactive | inactive | 7.79% | 
CN1CCC2(CCN3CCc4c(oc5ccccc45)C3C2)N(C)C1=O (stereo unspecified) | inactive | inactive | inactive | 28.4% | 
CCOC(=O)C12CC1/C(=N/O)c1ccccc1O2 (stereo unspecified) | inactive | inactive | inactive | 0.715% | 
NC/C=C\C(=O)O | inactive | inactive | inactive | 7.58% | 
O=C(O)/C=C/c1cnc[nH]1 | inactive | inactive | inactive | 8.66% | 
CCCn1c(=O)c2[nH]c(C3CCCC3)nc2n(CCC)c1=O | inactive | inactive | inactive | 13.8% | 

SMILES | Potency [1] | Potency [2] | Potency [3] | max response [4] | Potency [4]
O=c1ccc2c(OCCCCc3ccccc3)c3ccoc3cc2o1 | inactive | inactive | inactive | 10.3% | 
CN(C)CCC(c1ccc(Br)cc1)c1ccccn1 (stereo unspecified) | inactive | inactive | inactive | 11.9% | 
CN(CC[C@@H](Oc1ccc(C(F)(F)F)cc1)c1ccccc1)CC(=O)O | inactive | inactive | inactive | 25.4% | 
c1ccc(C(NCCNC(c2ccccc2)c2ccccc2)c2ccccc2)cc1 | inactive | inactive | inactive | -2.86% | 
N[C@@H](CCC(=O)N[C@H](CSN=O)C(=O)NCC(=O)O)C(=O)O | inactive | inactive | inactive | 16.7% | 
CCCn1c(=O)c2[nH]c(-c3ccc(S(=O)(=O)O)cc3)nc2n(CCC)c1=O | inactive | inactive | inactive | 27.3% | 
CC(=O)O[C@H]1Cc2ccccc2N(C(N)=O)c2ccccc21 | inactive | inactive | inactive | 18.2% | 
Nc1ncnc2c1nc(Sc1ccc(Cl)cc1)n2[C@H]1OC2COP(=O)(O)O[C@@H]2C1O (stereo partly specified) | inactive | inactive | inactive | 39.2% | 
NC1C=CC=C(C(=O)O)C1 (stereo unspecified) | inactive | inactive | inactive | -5.22% | 
CC(N)=NCCCC[C@@H](N)C(=O)O | inactive | inactive | inactive | 25.1% | 
CC(N)(Cc1ccc(O)cc1)C(=O)O (stereo unspecified) | inactive | inactive | inactive | -28.2% | 
COC(=O)C(N)Cc1ccc(Cl)cc1 (stereo unspecified) | inactive | inactive | inactive | 4.72% | 
CC(N)(Cc1ccc(O)c(O)c1)C(=O)O (stereo unspecified) | inactive | inactive | inactive | 8.06% | 
Cc1ccc2c(c1)C(N1CCN(C)CC1)=Nc1cccnc1N2 | inactive | inactive | inactive | 23% | 
O=C(O)C1=CCCNC1 | inactive | inactive | inactive | 15% | 
COC1(C2=NCCN2)COc2ccccc2O1 (stereo unspecified) | inactive | inactive | inactive | 25.5% | 
CCCCCCCCCC(=O)NC(CN1CCOCC1)[C@H](O)c1ccccc1 (stereo partly specified) | inactive | inactive | inactive |  | 3.55 µM (active)
